Each compound was assayed against Lysosomal acid glucosylceramidase (Homo sapiens) (UniProt P04062) (assay: Glucocerebrosidase-p2 (AID 348)). Details: purified GBA, blue fluorogenic substrate, 40 min; in the data active means potency below about 10 µM; inactive means the rest.
Source text: Beta-glucocerebrosidase catalyzes the hydrolysis of beta-glucocerebroside to glucose and ceramide. The inherited deficiency of beta-glucocerebrosidase results in Gaucher disease, which is characterized by a wide variety of symptoms including hepatosplenomegaly, anemia, thrombocytopenia, bony lesions and bone marrow infiltration with characteristic storage cells, known as Gaucher cells. There are also forms of the disorder affecting the central nervous system. Patients with the same genotypes can manifest with diverse clinical presentations and it is believed that improper folding and trafficking of beta-glucocerbrosidase may contribute to the phenotypes observed.
Low molecular weight molecules, acting as chaperones, may potentially restore trafficking of misfolded beta-glucocerebrosidase from the endoplasmic reticulum to the lysosomes, thereby enhancing functional lysosomal beta-glucocerebrosidase activity.
Using normal beta-glucocerebrosidase, an assay was developed to screen for small molecule inhibitors that could potentially act as molecular chaperones on the mutant forms [developed with NIH investigator Dr. Ellen Sidransky#s laboratory]. Two pro-fluorescent substrates were chosen for two screens against a small molecule library. One beta-glucocerebrosidase assay used Resorufin beta-D-Glucopyranoside (Marker Gene Technology Inc.), generating a red fluorescent product. The second assay used […] fluorescent product. The Km for the Resorufin beta-D-Glucopyranoside and Fluorescein di-beta-D-Glucopyranoside were determined to be 71.2 uM and 855 uM, respectively. The IC50 values of Conduritol B Epoxide, a known glucocerebrosidase inhibitor, were determined to be 87.5 uM and 117 uM, respectively. The use of two difference pro-fluorescent substrates in the screens helped to eliminate false positives. All compounds were screened in a titration series resulting in AC50s (e.g., IC50s or EC50s). Data normalization and AC50 calculations were accomplished using GeneData software.
NCGC Assay Protocol Summary
Both enzyme and substrate were diluted in buffer composed of 50mM citric acid/KH2PO4, 10mM sodium taurocholate and 0.01% tween-20 at pH 5.9. The final concentration of the enzyme was 0.2 nM in both assays. The compound library was titrated in 7 to 15 concentrations for the primary screens with a final concentration ranging from 0.6 nM to 50 uM. This particular assay protocol is for the "blue" substrate, and it was performed in 1536-well plate format as follows:
Blue fluorescence substrate assay:
1 uL substrate (final concentration of 80 uM)
Incubate at room temperature (RT) for 40 minutes
3 uL stop solution (1 M NaOH and 1 M glycine in water)
Read the plate in Viewlux plate reader (Ex=365(10) and Em=440(10)).
Potency means the concentration at half of the fitted maximal effect.

Lysosomal acid glucosylceramidase (Homo sapiens), sequence (P04062 whole entry, looked up): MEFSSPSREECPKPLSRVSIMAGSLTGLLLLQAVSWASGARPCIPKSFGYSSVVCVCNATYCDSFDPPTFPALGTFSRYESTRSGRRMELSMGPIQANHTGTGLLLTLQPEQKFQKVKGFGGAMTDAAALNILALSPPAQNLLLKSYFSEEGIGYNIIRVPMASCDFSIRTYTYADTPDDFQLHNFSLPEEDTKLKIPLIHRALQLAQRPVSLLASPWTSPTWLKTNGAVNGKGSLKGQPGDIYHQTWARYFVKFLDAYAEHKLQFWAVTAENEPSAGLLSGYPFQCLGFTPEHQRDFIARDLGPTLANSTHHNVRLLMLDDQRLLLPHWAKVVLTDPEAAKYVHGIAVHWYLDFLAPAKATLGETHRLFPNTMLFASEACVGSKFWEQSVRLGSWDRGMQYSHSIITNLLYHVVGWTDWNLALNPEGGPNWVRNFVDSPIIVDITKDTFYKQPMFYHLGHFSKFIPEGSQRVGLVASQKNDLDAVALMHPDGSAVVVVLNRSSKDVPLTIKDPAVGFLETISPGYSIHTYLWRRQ

Potency, inactive:
CN(C)c1ncc2nc(-c3cccs3)c(=O)n(CCc3ccccc3)c2n1 > 11.4 µM, COc1ccc(-n2c(=O)c(-c3cc(F)cc(F)c3)nc3cnc(N4CCNCC4)nc32)cc1 > 11.4 µM, CN1CCN(c2nc(-c3cccc(NS(C)(=O)=O)c3)nc3ccccc23)CC1 > 11.4 µM, N#Cc1ccc(CN2CCC3(CC2)CCN(C(=O)c2csnn2)CC3)cc1 > 11.4 µM, O=c1c(-c2cccc(F)c2)nc2cncnc2n1-c1ccccc1 > 11.4 µM, Cn1cc(-c2nc3cncnc3n(CCN)c2=O)c2ccccc21 > 11.4 µM, O=c1c(-c2ccccc2)nc2cnc(N3CCOCC3)nc2n1Cc1ccc(F)cc1 > 11.4 µM, COc1ccc(CNc2ccnc(-c3cccc(NS(C)(=O)=O)c3)n2)c(OC)c1 > 11.4 µM, O=C(c1csnn1)N1CCC2(CC1)CCN(c1ccccn1)CC2 > 11.4 µM, COc1ccc2[nH]cc(CCNc3cc(-c4ccccc4C)ncn3)c2c1 > 11.4 µM, O=c1c(CCc2ccccc2)nc2cnc(N3CCOCC3)nc2n1CCc1ccccc1 > 11.4 µM, COc1ccccc1CN1CCC2(CC1)CCN(C(=O)c1csnn1)CC2 > 11.4 µM, COc1ccccc1CN1CC2(CCN(C(=O)c3ccncc3)CC2)C1 > 11.4 µM, COc1ccc(-c2nc3cnc(OC)nc3n(Cc3cccc(OC)c3)c2=O)cc1 > 11.4 µM, CN1CCN(c2ncnc3ccc(-c4ccoc4)cc23)CC1 > 11.4 µM, COc1cccc(Cn2c(=O)c(-c3ccc(F)cc3)nc3cnc(N4CCNCC4)nc32)c1 > 11.4 µM, COCCn1c(=O)c(CCc2ccccc2)nc2cnc(Nc3ccccc3)nc21 > 11.4 µM, O=S(=O)(c1ccccc1)N1CCC2(CCCN(c3ccncc3)C2)CC1 > 11.4 µM, COc1ccccc1CN1CCCC2(CCN(C(=O)c3cc(C(F)(F)F)cc(C(F)(F)F)c3)CC2)C1 > 11.4 µM, COc1ncc2nc(C)c(=O)n(Cc3ccc(F)cc3)c2n1 > 11.4 µM, COCCn1c(=O)c(-c2cn(C)c3ccccc23)nc2cncnc21 > 11.4 µM, CN(C)Cc1ccccc1-c1cc(NCc2ccccc2)ncn1 > 11.4 µM, O=S(=O)(c1ccccc1)N1CCC[C@@]2(CCN(c3ncccn3)C2)C1 > 11.4 µM, c1csc(CNc2nc(-c3ccc4c(c3)OCO4)nc3ccccc23)c1 > 11.4 µM, Cn1cccc1C(=O)N1CCC2(CCCN(C(=O)Nc3ccccc3)C2)CC1 > 11.4 µM, CC(=O)N1CCC[C@@]2(CCN(Cc3ccc(C#N)cc3)C2)C1 > 11.4 µM, Cc1noc(C)c1C(=O)N1CCC2(CC1)CN(Cc1cc(C(F)(F)F)cc(C(F)(F)F)c1)C2 > 11.4 µM, CC(=O)NCCNc1ncncc1-c1ccccc1CN(C)C > 11.4 µM, Cc1nc2cnc(Oc3ccccc3)nc2n(-c2ccccc2)c1=O > 11.4 µM, COc1ncc2ncc(=O)n(C3CC3)c2n1 > 11.4 µM, CNc1nc(-c2ccccc2OC)nc2ccccc12 > 11.4 µM, N#CCCn1c(=O)c(-c2cc(F)cc(F)c2)nc2cnc(N3CCOCC3)nc21 > 11.4 µM, COc1ccc2[nH]cc(CCNc3cc(-c4cccnc4)ncn3)c2c1 > 11.4 µM, COc1ccc(C(=O)N2CCC3(CCCN(c4ccncc4)C3)CC2)cc1 > 11.4 µM, COc1ncc2nc(C)c(=O)n(CCC#N)c2n1 > 11.4 µM, CC(C)CN1CCC2(CC1)CCN(C(=O)c1ccco1)CC2 > 11.4 µM, CN1CC[C@@]2(CCCN(C(=O)c3cc(C(F)(F)F)cc(C(F)(F)F)c3)C2)C1 > 11.4 µM, COC(=O)N1CCC2(CCN(Cc3ccccc3OC)CC2)CC1 > 11.4 µM, CS(=O)(=O)N1CCC2(CCCN(c3ncccn3)C2)CC1 > 11.4 µM, CN(Cc1ccco1)c1cc(-c2cccnc2)ncn1 > 11.4 µM

From PubChem BioAssay (NCATS)
